Measurements published in PubChem BioAssay (NCI).
This is part of a sample that, as a whole, favours compounds with a hit. Of some 83,000 tested, about 20% had one in any assay.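 Interpretation: 100, growth as untreated; towards 0, rising growth inhibition; 0, no net growth; 0 to -100, cell death. Compounds scoring below 10 were considered active.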 A number with no mark means an inactive call. The source made the active and inactive calls.

How the values were obtained:
Test in all cases: NCI-60 one-dose screen, 48 h (100 = growth as untreated, 0 = no growth, -100 = all killed)
Settings in all cases: 10 µM
NCI-H23 lung = tested on: NCI-H23 lung
NCI-H226 lung = tested on: NCI-H226 lung
HOP-62 NSCLC = tested on: HOP-62 NSCLC
NCI-H460 lung = tested on: NCI-H460 lung
NCI-H522 lung = tested on: NCI-H522 lung
A549/ATCC NSCLC = tested on: A549/ATCC NSCLC
786-0 renal = tested on: 786-0 renal
COLO 205 colon = tested on: COLO 205 colon
HOP-92 NSCLC = tested on: HOP-92 NSCLC

SMILES	growth (NCI-H23 lung)	growth (NCI-H226 lung)	growth (HOP-62 NSCLC)	growth (NCI-H460 lung)	growth (NCI-H522 lung)	growth (A549/ATCC NSCLC)	growth (786-0 renal)	growth (COLO 205 colon)	growth (HOP-92 NSCLC)
COc1cc(-c2ccc(N=Nc3ccc4c(S(=O)(=O)O)ccc(N)c4c3O)c(OC)c2)ccc1N=Nc1ccc2c(S(=O)(=O)O)ccc(N)c2c1O	101%	102%	85.9%	108%	105%	106%	120%	95.7%	–
CCOc1ccccc1/C=N\N=C(\N)N/N=C/c1ccccc1OCC	23.7%	59.1%	43.7%	–	7.36% (active)	39.4%	21.4%	28.9%	46.5%
NC(=O)c1cccc(-n2ccc3cc(NC(=O)Nc4ccc(Cl)c(C(F)(F)F)c4)ccc32)n1	82.2%	66.2%	86.5%	68%	64.7%	68.2%	49.1%	85.6%	–
CC(=O)OC1CC2C(C)(C)CCC[C@]2(C)C2=C1C(O)=C(C(C)C)C(=O)C2=O (stereo not given in full)	9.91% (active)	-71.1% (active)	-40.3% (active)	-39.8% (active)	58.6%	6.64% (active)	-3.43% (active)	-38.5% (active)	–
Nc1nc(-c2ccc(Cl)cc2)cc(-c2cc3ccccc3oc2=O)n1	92.5%	88.9%	84.7%	101%	–	103%	95.7%	100%	–
Cc1ccc(NC(=O)N2CCCCC2)cc1[N+](=O)[O-]	91.1%	94.9%	84.2%	108%	-29.1% (active)	39.5%	102%	99.4%	–
CCOC(=O)N/N=C/c1ccc(OC)c(OC)c1	113%	97.9%	112%	102%	–	102%	104%	–	–
COc1cccc2ccc(CC(O)(c3ccccc3)c3ccccc3)nc12	89.6%	71.2%	86.8%	90.8%	93.5%	95.5%	96.7%	95.4%	–
COc1ccc(Nc2cnc3cc(NS(=O)(=O)c4ccc(C)cc4)ccc3n2)cc1	86.5%	94%	79%	84.4%	36.1%	66.2%	97%	96.4%	–
CS(=O)(=O)c1nccc(-c2c(-c3cccc(OCCc4ccccc4)c3)nc3sccn23)n1	95.6%	81.4%	93%	106%	90.5%	101%	108%	103%	–
N#Cc1cnn(C(=O)c2nn(-c3ccc(Cl)cc3)cc2O)c1N	9.65% (active)	18.4%	19.2%	3.09% (active)	-13.7% (active)	15.1%	17.3%	-23.4% (active)	–
Cn1cnc([N+](=O)[O-])c1/C=C1\Oc2ccc(Br)cc2C1=O	93%	101%	100%	97.3%	52.7%	104%	91.4%	98%	–
Cc1c2c(nn1C(=O)c1nn(-c3ccc(Cl)cc3)cc1O)-c1ccccc1CC2	16.6%	22%	23.7%	9.48% (active)	-8.04% (active)	21.8%	21.1%	-4.51% (active)	–
NC1=NC(c2ccc(Cl)cc2)C2=C(N1)/C(=C/c1ccc(Cl)cc1)CCC2 (stereo not given)	61.1%	109%	140%	91.3%	19.1%	66.7%	90.4%	92%	–
Cc1cc(NC(=O)c2ccc(C)c(Nc3nccc(-c4cccnc4)n3)c2)cc(-n2cnc(C)c2)c1	67.6%	-17.6% (active)	–	2.48% (active)	59.3%	47.1%	-30% (active)	–	25.3%
Cc1cn(-c2cc(F)cc(NC(=O)c3ccc(C)c(Nc4nccc(-c5cccnc5)n4)c3)c2)cn1	94.2%	-12.3% (active)	–	20.1%	11.5%	19.3%	-6.06% (active)	70.9%	-22% (active)
CCCc1cn(CC(=O)Nc2nc3ccccc3s2)nn1	110%	106%	–	103%	93.8%	98.4%	108%	109%	109%
CCn1cc(C(=O)O)c(=O)c2cc(F)c(N3CCNCC3)cc21	108%	92.3%	–	104%	104%	103%	108%	102%	115%
CN(C)CCOc1ccc(-c2nc3sccn3c2-c2ccnc(S(C)(=O)=O)n2)cc1	103%	102%	–	103%	106%	95%	105%	114%	57%
COc1ccc(-c2nn(-c3cccc(Cl)c3)cc2/C=C2\NC(=S)N(c3ccc(Cl)cc3)C2=O)cc1	-7.88% (active)	-42.5% (active)	–	11%	-37.7% (active)	18.8%	46.6%	36.9%	29.3%
Cc1ccc2nc(Cl)c(-c3nc4ccccc4o3)cc2c1	77.6%	90.7%	–	106%	90.3%	99.6%	99.5%	89.5%	83%
CC(C)(C)OC(=O)CC(S(=O)(=O)c1ccccc1)S(=O)(=O)c1ccccc1	102%	94.5%	103%	–	-36.4% (active)	112%	105%	-98.1% (active)	122%
CN(C)CCCOc1cccc(NC2=C(Cl)C(=O)C(Nc3cccc(OCCCN(C)C)c3)=C(Cl)C2=O)c1	-67.1% (active)	-70% (active)	–	38.3%	-79.5% (active)	52%	-94.2% (active)	-79.7% (active)	-74.3% (active)
O=C(Nc1nc(-c2ccccc2)nc2c1sc(=S)n2-c1ccccc1)C(F)(F)F	89.9%	90.3%	–	99.3%	86.6%	74.9%	98.9%	115%	81.4%
CC(=O)Nc1ccc(S(=O)(=O)c2ccnc3cc(Cl)ccc23)cc1	68.2%	78.1%	99.1%	–	28.1%	85.3%	125%	95.3%	99.8%
COc1ccc(-c2nn(-c3cccc(Cl)c3)cc2-c2c(C#N)c(=O)n3[nH]c(-c4ccc(C)cc4)nc3c2C#N)cc1	75.3%	57.5%	–	39.3%	20.5%	50.5%	3.78% (active)	–	59.2%
CCOC(=O)C1C(C(=O)OCC)C2C(=O)C3C(C(=O)OCC)C(C(=O)OCC)C3C(=O)C12 (stereo not given)	98.9%	100%	–	103%	104%	100%	103%	120%	104%

SMILES	growth (NCI-H23 lung)	growth (NCI-H226 lung)	growth (HOP-62 NSCLC)	growth (NCI-H460 lung)	growth (NCI-H522 lung)	growth (A549/ATCC NSCLC)	growth (786-0 renal)	growth (COLO 205 colon)	growth (HOP-92 NSCLC)
Nc1cc(-c2ccc(Cl)cc2)nn1-c1nc2ccccc2nc1Cc1ccccc1	81.5%	84.3%	88.8%	–	85.7%	78%	89.5%	109%	–
COc1cc2c(Nc3ccc(S(N)(=O)=O)cc3)ncnc2c(OC)c1OC	96.7%	84.9%	–	105%	89.4%	102%	121%	89.2%	85.9%
N#Cc1c(N)nc(-c2cc(F)cc(C(F)(F)F)c2)nc1-c1ccccc1F	51.9%	30.1%	–	15.2%	68.3%	41.7%	1.27% (active)	24.7%	34.7%
COc1ccc(-c2nn(-c3cccc(Cl)c3)cc2-c2c(C#N)c(=O)n3[nH]c(-c4ccccc4)nc3c2C#N)cc1	81.1%	88%	–	105%	72.4%	98.9%	89.4%	123%	93.3%
O=C(Nc1cc([N+](=O)[O-])c2[nH]c(=O)c3ccccc3c2c1)C(F)(F)F	81.8%	93.4%	–	38.4%	77.2%	62%	88.8%	88.5%	112%
CCc1ccc(C2=NN(c3ccc(S(C)(=O)=O)cc3)C(=O)CC2)cc1	-4.83% (active)	69.1%	–	10.5%	-1.27% (active)	35.6%	36.4%	22.5%	68.6%
CN(C)CCC1(c2ccccc2)CCN(C)C1=O (stereo not given)	103%	95.7%	96.9%	–	86.4%	105%	109%	105%	123%
COc1ccc(C(=O)N2C=Cc3ccccc3C2C#N)cc1 (stereo not given)	95.3%	87.7%	89.4%	–	94.2%	101%	114%	105%	102%
Cc1c2cnccc2c(C)c2c1oc1ccccc12	56.1%	69.4%	–	28.4%	69.6%	43%	84.9%	52.3%	113%
Clc1ccc(/C=C2\CCCC3C2=Nc2ccccc2NC3c2ccc(Cl)cc2)cc1 (stereo not given)	83.3%	100%	–	94.3%	20%	78.5%	114%	68.2%	60.6%
O=C1/C=C/[C@@H](O)[C@@H]2C[C@@H](O)C[C@H]2/C=C/CCC[C@H](C(F)(F)F)O1	-30.8% (active)	-46.7% (active)	–	59.2%	-27.6% (active)	33.4%	-11.6% (active)	–	-2.27% (active)
Cc1ccc(C(=O)C2C(=O)C3CCC2C3)cc1 (stereo not given)	94.4%	99.2%	99.6%	–	101%	102%	104%	100%	98%
COC(=O)c1c[nH]c2cc(OC(C)C)c(OC(C)C)cc2c1=O	97.6%	92.9%	37.9%	–	94.3%	61.8%	110%	108%	80.5%
O[C@@H]1CO[C@H]2[C@@H]1OC[C@@H]2O	109%	109%	107%	–	111%	96.9%	109%	119%	108%
Cc1cc(O)ccc1C1=NN(c2ccc(S(C)(=O)=O)cc2)C(=O)CC1	32.9%	93.3%	–	73.1%	2.39% (active)	72.2%	84.1%	65.8%	92.8%
COc1ccccc1-n1c(-c2csc(NC(C)=O)n2)n[nH]c1=S	93.1%	96.7%	–	109%	82.5%	100%	97.2%	115%	96%
COc1ccc(-c2nn(-c3cccc(Cl)c3)cc2-c2nc(N)[nH]c(=O)c2C#N)cc1	42.7%	67.3%	–	92.2%	49.6%	85.1%	57.2%	107%	71.2%
COc1ccc2cc(-c3nc4ccccc4s3)c(Cl)nc2c1OC	84.4%	93.9%	–	98.4%	101%	110%	119%	98%	85.3%
NS(=O)(=O)Oc1ccc2c(ccn2C(=O)C23CC4CC(CC(C4)C2)C3)c1	97%	93.4%	–	104%	94.9%	101%	110%	114%	122%
N#CC1=CC2CN(Cc3ccccc3)C1C1C(=O)N(c3ccccc3)C(=O)C21 (stereo not given)	88%	97.7%	–	101%	106%	95.5%	102%	98.2%	108%
O=c1cn[nH]c2ccc(Br)cc12	97.6%	100%	–	108%	91.3%	102%	99.6%	109%	123%
CCOC(=O)CC(S(=O)(=O)c1ccccc1)S(=O)(=O)c1ccccc1	98.3%	95.7%	–	103%	-11.9% (active)	95.3%	115%	-87.1% (active)	89.7%
COc1ccc(/C(=N\N)C(=O)c2ccccc2)cc1 (tested in a mixture with another compound)	96.8%	95.6%	100%	–	72.7%	90.4%	105%	110%	82.7%
Cc1ccc(C2=NN(c3ccc(S(C)(=O)=O)cc3)C(=O)CC2)cc1	-19.6% (active)	77.6%	–	12.8%	-28.5% (active)	36.6%	38.3%	4.23% (active)	60.9%
CCOC(=O)c1cc(C(=O)c2cc(OC)cc(OC)c2)n2nc(C)ccc12	37.2%	78.6%	–	10.8%	-10.9% (active)	26.9%	34.4%	-11.5% (active)	13.9%
COc1ccc(-c2nn(-c3cccc(Cl)c3)cc2-c2c(C#N)c(N)n(N)c(=O)c2C#N)cc1	66.9%	66.5%	–	72.2%	-46% (active)	66.2%	84.2%	85.3%	53.8%
O=[N+]([O-])c1ccc(NCSc2ccc(Cl)cc2)cc1	99.4%	112%	109%	–	86.5%	96.3%	93.4%	103%	98.2%
